Paper PMC7826789 (International Journal of Molecular Sciences, 2021)

Legend:
Settings in all cases: Compound Concentration (nM):1000
STK33 = system: STK33
STK35 = system: STK35
STK36 = system: STK36
STK39 = system: STK39
SYK = system: SYK
SgK110 = system: SgK110
TAK1 = system: T1, TAK1
T1 construct: gene MAP3K7

TAOK1 = system: TAOK1
TAOK2 = system: TAOK2
TAOK3 = system: TAOK3
TBK1 = system: TBK1
TEC = system: TEC
TESK1 = system: TESK1
TGFBR1 = system: TGFBR1
TGFBR2 = system: TGFBR2
TIE1 = system: TIE1
TIE2 = system: T2, TIE2
T2 construct: gene TEK

TLK1 = system: TLK1
TLK2 = system: TLK2
TNIK = system: TNIK
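Further: KINOMEscan scanMAX binding as percent activity remaining versus control; lower means stronger binding.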

Row | Structure (SMILES) | Percent Control (STK33) [%] | Percent Control (STK35) [%] | Percent Control (STK36) [%] | Percent Control (STK39) [%] | Percent Control (SYK) [%] | Percent Control (SgK110) [%] | Percent Control (TAK1) [%] | Percent Control (TAOK1) [%] | Percent Control (TAOK2) [%] | Percent Control (TAOK3) [%] | Percent Control (TBK1) [%] | Percent Control (TEC) [%] | Percent Control (TESK1) [%] | Percent Control (TGFBR1) [%] | Percent Control (TGFBR2) [%] | Percent Control (TIE1) [%] | Percent Control (TIE2) [%] | Percent Control (TLK1) [%] | Percent Control (TLK2) [%] | Percent Control (TNIK) [%]
1 | NS(=O)(=O)c1ccc(N/N=C2\C(=O)Nc3ccc(Cl)cc32)cc1 [GW280670X] | 95 | 100 | 100 | 100 | 98 | 100 | 81 | 95 | 100 | 100 | 100 | 100 | 100 | 100 | 100 | 100 | 100 | 100 | 100 | 47
2 | CCS(=O)(=O)c1ccc(OC)c(Nc2ncc(-c3cccc(F)c3)o2)c1 [GW621970X] | 95 | 100 | 100 | 100 | 81 | 100 | 100 | 87 | 100 | 100 | 100 | 100 | 89 | 100 | 52 | 69 | 100 | 100 | 86 | 82
3 | Cc1cc(O)cc(C)c1/C=C/c1cncc(C(N)=O)c1 [GW435821X] | 94 | 69 | 100 | 100 | 74 | 100 | 100 | 74 | 91 | 98 | 100 | 100 | 100 | 84 | 81 | 100 | 100 | 100 | 100 | 100
4 | Cl.O=C(Nc1ccc(Oc2ccc3[nH]c(NC(=O)c4ccccc4)nc3c2)cc1)Nc1cc(C(F)(F)F)ccc1F [GW709042A] | 29 | 95 | 100 | 100 | 99 | 100 | 58 | 90 | 91 | 98 | 88 | 100 | 96 | 100 | 100 | 2.3 | 7.5 | 100 | 86 | 100
5 | C[C@@H](Oc1cc(-n2cnc3ccc(OC4CCN(C)CC4)cc32)sc1C(N)=O)c1ccccc1Cl [GSK579289A] | 100 | 82 | 76 | 83 | 100 | 100 | 38 | 75 | 96 | 79 | 67 | 99 | 72 | 100 | 100 | 52 | 69 | 81 | 77 | 75
6 | Cl.O=C(O[C@H]1CN[C@H](C#Cc2cc3ncnc(Nc4ccc5c(cnn5Cc5ccccc5)c4)c3s2)C1)N1CCOCC1 [GSK200398A] | 90 | 99 | 100 | 83 | 91 | 100 | 100 | 91 | 97 | 100 | 100 | 100 | 96 | 97 | 100 | 100 | 100 | 80 | 72 | 96
7 | COc1cc2ncnc(Nc3ccc4c(cnn4Cc4ccccc4)c3)c2cc1OC.Cl [GW282449A] | 98 | 100 | 100 | 100 | 77 | 100 | 100 | 100 | 100 | 100 | 100 | 83 | 100 | 100 | 100 | 100 | 100 | 100 | 100 | 100
8 | CN(C)CCNC(=O)Nc1ccc(N(C)c2ccnc(Nc3ccc(CS(C)(=O)=O)cc3)n2)cc1.Cl [GW830900A] | 85 | 14 | 70 | 78 | 97 | 47 | 48 | 80 | 86 | 89 | 98 | 82 | 100 | 100 | 75 | 72 | 100 | 89 | 100 | 49
9 | CC(C)COC(=O)c1ccc2c(c1)/C(=C/Nc1ccc(S(N)(=O)=O)cc1)C(=O)N2 [GW416981X] | 24 | 100 | 100 | 100 | 100 | 100 | 21 | 85 | 100 | 99 | 17 | 100 | 100 | 100 | 42 | 100 | 100 | 100 | 95 | 58
10 | COc1cc(N2CCN(C(C)C)CC2)ccc1Nc1nc(Nc2ccc(F)cc2C(=O)NC[C@@H](O)CO)c2cc[nH]c2n1 [GSK1392956A] | 1.5 | 100 | 100 | 65 | 92 | 100 | 100 | 67 | 100 | 100 | 100 | 100 | 92 | 100 | 100 | 100 | 100 | 83 | 92 | 72
